In PubChem BioAssay AID588413 (Sanford-Burnham Center for Chemical Genomics, 2011) one finds inhibition data, which are given here for 94 molecules.

The whole screen tested about 340,000 compounds, of which about 2,500 (0.74%) were called active. What follows is part of a selection rich in actives, with near analogues and random picks from the rest. Values without a mark were called inactive.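 Rule for the calls: active = inhibition above about 55% (limit read from the data); inactive = the rest.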

The test in a line: blockers of Gli reporter signaling – luciferase luminescence, Sufu-KO-LIGHT cells, uHTS, primary screen (AID 588413).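 Note: 0% = DMSO-treated cells and 100% = wells with medium but no cells.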 As to conditions: Sufu-KO-LIGHT fibroblasts, at 5 µM, stronger effect = higher value.
Regarding `O=C(O)CCCn1c(=O)c2cccn2c2ccc(F)cc21`, the inhibition was 4.96%.

Consider `Cc1cc(C(=O)CSc2nc(N)cc(=O)[nH]2)c(C)n1-c1cccc(F)c1`, for which the inhibition was 56.6% (active). Turning to `CCN1/C(=C\c2ccc3ccccc3[n+]2CC)Sc2cc(C)ccc21`, the inhibition was 90% (active). Regarding `CCC1CCCCN1C(=O)CSc1nc2c(c(=O)n1C)SC(C)C2` (centres undefined), the inhibition was 1.3%. With `O=C(Nc1ccccc1C(=O)NCC1CCCO1)c1ccccc1F` (centres undefined), the inhibition was -6.12%.

For `O=C(NCCCN1CCCC1=O)C(=O)NCC1OCCN1S(=O)(=O)c1ccc(Br)cc1` (centres undefined), the inhibition is 9.53%.

For the molecule `NC(=S)NN=C1CCCC(C(F)(F)F)C1` (centres undefined), the inhibition was 4.43%. `COc1ccc(Cn2c(=O)cc(C)[nH]c2=S)cc1`: the inhibition is 8.5%. On to `NS(=O)(=O)c1ccc(CCNC(=O)CCCn2c(SCC(=O)N3CCCC3)nc3ccsc3c2=O)cc1`, for which the inhibition is 79.4% (active). `CCOC(=O)CCNC(=O)N1CCCC(C(=O)c2ccccc2SC)C1` (centres undefined): the inhibition was 4.81%. Turning to `COc1ccccc1N1CCN(C(=O)c2c(-c3c(Cl)cccc3Cl)noc2C)CC1`, the inhibition is -1.94%. For `CC(C)=NN1C(=O)c2ccccc2NC1(C)C` the value was 0.06%; for `CCOc1ccccc1N1CN(Cc2ccccc2)CNC1=S`, -9.38%. In the case of `CCOC(=O)c1sc2nc(C)nc(Nc3ccc(OC)c(OC)c3)c2c1C`, the inhibition is 12.9%. Take `C=CCOC(=O)C1=C[C@H](c2ccc(Br)cc2)C[C@H](OCCCCO)O1`: the inhibition is -1%. As for `COc1cccc(/C=N/NC(=O)CNC(=O)c2ccc(S(=O)(=O)N3CCOCC3)cc2)c1OC`, the inhibition was 3.3%. Consider `COc1cc(-c2nc(S(=O)(=O)c3ccc(Cl)cc3)c(N(C)C)o2)cc(OC)c1OC`, for which the inhibition is 7.51%. Under `Cn1cc(S(=O)(=O)Nc2ccc(Cl)cc2Cl)c(=O)n(C)c1=O` stands 1.79%; under `CCOC(=O)[C@H]1[C@H]2COc3ccc(Cl)cc3[C@@H]2N2C(=O)c3cc(C)ccc3NC(=O)[C@@]12C`, 1.26%.

`Cc1ccc(CNC(=O)CCN2C(=O)[C@@H]3Cc4ccccc4CN3C2=O)cc1`: the inhibition was -9.51%. Turning to `C/C(=N\NC(=O)Cc1ccc(Cl)cc1)c1ccccn1`, the inhibition is 88% (active). Under `Cc1ccc(C(=O)NC(=S)NCCN2CCOCC2)cc1` stands -9.17%; under `CCNc1nc(SCCOc2ccccc2)nc(N(C)C)n1`, 17.6%. As for `CC1(C)CC(N2CCN(C(c3ccccc3)c3ccccc3)CC2)=CC(=[N+]2CCCCC2)C1`, the inhibition was 89.2% (active). Consider `Cn1c(=O)c2c(nc(NCc3ccccc3)n2CC(N)=O)n(C)c1=O`, for which the inhibition was 0.59%.

For `CCS(=O)(=O)Nc1cc(C(=O)OC)ccc1C(=O)OC`, the inhibition was -3.7%. Turning to `CCCC1=Nc2cc(C(=O)NCc3ccco3)ccc2Sc2ccccc21`, the inhibition was 65.9% (active).

On to `CC(=O)Nc1ccc(Nc2c([N+](=O)[O-])cc(S(C)(=O)=O)cc2[N+](=O)[O-])cc1`, for which the inhibition is -0.18%. For the molecule `CCc1nnc(NC(=O)CCN(c2ccc(C)cc2)S(=O)(=O)c2ccccc2)s1`, the inhibition was -7.2%.

On to `COc1ccc(-n2c(Cc3cccn3C)nnc2SCC(=O)Nc2cc(C)cc(C)c2)cc1`, for which the inhibition is 0.63%. With `Cc1nn(C(C)(C)C)c(OC(=O)CC(C)C)c1S(=O)(=O)c1ccccc1`, the inhibition was 12.6%. For `O=C(CNc1ccc(F)cc1F)NC(=O)NCc1ccco1` the value was -1.84%; for `COc1cccc2c1C(=O)c1c(O)c3c(c(O)c1C2=O)CC(O)(C(C)=NNC(=O)c1ccc(Cl)c(Cl)c1)CC3OC1CC(N)C(O)C(C)O1` (centres undefined), 71.2% (active). As for `COc1ccc(NC(=O)CCC(=O)Nc2cc(OC)c(NC(=O)c3ccco3)cc2OC)c(OC)c1`, the inhibition is 15.2%. Consider `Cc1ccc(C(CC(=O)O)NC(=O)c2ccc(S(=O)(=O)N3CCCC3)cc2)cc1` (centres undefined), for which the inhibition is -3.63%. As for `N#CC(C#N)=CN=c1ccn(Cc2ccc(Cl)cc2Cl)cc1`, the inhibition was 57.1% (active). `Cc1ccc(-c2nc(CSCC(=O)NC3CCN(Cc4ccccc4)CC3)c(C)o2)cc1`: the inhibition was 67.4% (active). As to `CC1(C)CC(=O)c2c(n(S(=O)(=O)c3ccccc3)c3ccc(NS(=O)(=O)c4ccccc4)cc23)C1`, the inhibition was 84.1% (active). On to `CC(C)c1ccc(C2C(C#N)=C(N)Oc3c2oc(CO)cc3=O)cc1` (centres undefined), for which the inhibition was -0.24%.

With `CCN1/C(=C/c2ccc3ccc(C)cc3[n+]2CC)Sc2ccccc21`, the inhibition was 79.4% (active). In the case of `Cc1cccc2nc(CSc3nc4[nH]ncc4c(=O)n3-c3cccc(Cl)c3)cc(=O)n12`, the inhibition is 67.7% (active). `CN(C)c1ccc(CSc2ccccc2)cc1`: the inhibition is -50.9%.

In the case of `O=c1c2ccccc2ncn1/N=C/c1ccccc1`, the inhibition was 20.9%. Under `CCc1ccc(-n2c(SCc3cc(=O)n4cc(Br)ccc4n3)nc3[nH]ncc3c2=O)cc1` stands 5.99%; under `CCS(=O)(=O)N1CCCC(C(=O)NCCCN(C)Cc2ccccc2)C1` (centres undefined), 9.61%. Under `CCCCNC(=O)C1CCC(CNS(=O)(=O)c2ccc(NC(C)=O)cc2)CC1` (centres undefined) stands -6.13%. Regarding `CCNC(=S)NNC(=O)c1ccc2ncccc2c1`, the inhibition was -4.73%. Consider `COc1cccc(/C=N/NC(=O)c2[nH]nc3c2CCc2ccccc2-3)c1O`, for which the inhibition was 81.1% (active). With `CCC(C)Cn1c(O)cc2nn(-c3nc4ccccc4s3)c(=O)c-2c1C` (centres undefined), the inhibition is 83.4% (active).

As for `Oc1c(CN2CCCC2)cc(COCc2ccccc2)c2cccnc12`, the inhibition was 77.7% (active). In the case of `O=C(CSC(=S)N1CCCCC1)c1c(F)cccc1F`, the inhibition was -23.9%. `O=C1CCCCN1CCCC(=O)N1CCCC(Nc2ccc(F)cc2)C1` (centres undefined): the inhibition is 45.4%. `CCCc1c(C(=O)Nc2ccc(F)cc2)cnn1-c1ccccc1`: the inhibition is -12.3%. For `N#Cc1ccc(C(=O)Nc2nc(-c3cccs3)c(C(=O)C(F)(F)F)s2)cc1` the value was 62.5% (active); for `Cc1ccc(C(=O)NCC(=O)O)s1`, -7.96%. `COc1ccc(N(CC(=O)Nc2ccc(F)c(F)c2)S(=O)(=O)c2c(C)[nH]c(=O)[nH]c2=O)cc1`: the inhibition was -1.05%.

`CN(C)CCCN(C(=O)c1ccc(S(=O)(=O)N2CCCCCC2)cc1)c1nc2ccc(Br)cc2s1`: the inhibition is 42.7%. On to `O=C(C1CCCO1)N1CCN(C(=S)NC2CC2)CC1` (centres undefined), for which the inhibition is -11.3%. Regarding `O=C(CN(C(=O)c1csnn1)c1cccc(Cl)c1)NC1CCCC1`, the inhibition is -16.6%. For `CC(C)c1ccc(/C=C/C(=O)NCCCN2CCOCC2)cc1`, the inhibition was -8.47%. Take `Cc1ccc(NC(=O)C(C)Sc2nnc(C3CC3)n2C2CC2)cc1S(=O)(=O)N1CCOCC1` (centres undefined): the inhibition is 4.31%. As for `CCCCNc1nc2c(c(=O)[nH]c(=O)n2C)n1CCOc1ccccc1`, the inhibition is -15.8%. For `Cc1nn(C)c(C)c1S(=O)(=O)N1CCC(CO)(Cc2ccc(Cl)cc2)CC1` the value was 8.21%; for `CC(C)C(C)NC(=O)COc1nc2ccccc2nc1N(C)C1CCCCC1` (centres undefined), -2.52%; for `COc1ccc(C(=O)N2CCCC(C(=O)c3ccccc3OC)C2)cc1OC` (centres undefined), -11.7%. Take `N#Cc1c(-c2cccs2)nc(SCC(=O)c2ccc(Br)cc2)[nH]c1=O`: the inhibition is 4.3%. Take `C=CC(=O)Nc1ccc(Nc2ccnc(Nc3ccc(N4CCN(C)CC4)cc3)n2)cc1`: the inhibition was 21.8%. `O=C(Nc1ccccc1C(=O)NCCCn1ccnc1)c1ccc(Cl)cc1Cl`: the inhibition is 19.3%. On to `CCCCCCCCn1c2c(c(=N)c3c1CCC3)CCCC2`, for which the inhibition was 89.4% (active). In the case of `Cc1ccc(O)c(NC(=O)COc2cc(C)ccc2C)c1`, the inhibition was 63.9% (active). On to `O=C(Nc1nc2ccc([N+](=O)[O-])cc2s1)c1ccc(S(=O)(=O)N2CCCc3ccccc32)cc1`, for which the inhibition was 77.6% (active).

Turning to `Cc1ccc(-c2cc(C(=O)NC3CCN(Cc4ccccc4)CC3)c3ccccc3n2)cc1`, the inhibition was 10.8%. Take `CC(=O)N1CCC(C(=O)Nc2nc(-c3ccccc3)ns2)CC1`: the inhibition is -14.5%. As for `C/C=C/c1ccc(OCC(=O)OCC(=O)Nc2c(C)nn(-c3ccccc3)c2C)c(OC)c1`, the inhibition was -14.7%. Under `Cc1ccc(C(=O)Nc2sc(Cc3ccc4c(c3)OCO4)c(C)c2C(N)=O)cc1` stands -1.06%. `O=C1Nc2ccc(Br)cc2/C1=N/N=C/C1=C(N2CCOCC2)C(=C\c2ccccc2)/CC1`: the inhibition is 20.5%.

As for `CC1(C)CC(=O)NC=C(c2ccccc2)C1`, the inhibition was 1.28%. Take `O=C(CCN1CCCO1)N1CCCC(N2CCN(c3cccc(C(F)(F)F)c3)CC2)C1` (centres undefined): the inhibition was 8.15%. Turning to `COc1cccc(NC(=O)Cn2cnc3sc(C)c(S(=O)(=O)N4CCN(C)CC4)c3c2=O)c1`, the inhibition is -2.51%. Regarding `Cc1ccc(CN2CCN(c3ncccn3)CC2)c(C)c1`, the inhibition was 1.86%.

For `Cc1ccsc1C(=O)OCC(=O)Nc1cccc(F)c1`, the inhibition was -43.7%.

For `CC(C)Oc1ccc(C(=O)NC(C)(C)CO)cc1`, the inhibition is -9.97%. Turning to `CN1C2CCC1CC(NC(=O)c1ccc([N+](=O)[O-])cc1)C2` (centres undefined), the inhibition was -0.59%. Take `O=C(NCCC1CCCCN1S(=O)(=O)c1cccs1)C(=O)Nc1ccc(F)cc1F` (centres undefined): the inhibition is 15.3%. On to `COc1ccc2sc(-c3ccc(N(C)C)cc3)c(C#CCO)c2c1`, for which the inhibition is -3.68%. As to `CC(C)(C)OC(=O)C[C@@H]1C/C=C\C[C@@H](CC(=O)N[C@H](CO)Cc2ccccc2)C(=O)NC[C@@H](c2ccccc2)OC1=O`, the inhibition is -21.7%. Under `CNCC(O)CN1CCN(c2ccccc2OC)CC1` (centres undefined) stands 2.51%; under `c1ccc(-n2nnnc2NC2CCCCCC2)cc1`, 8.53%; under `COc1ccc(NC(=O)NNC(=O)COc2cc(C)c(Cl)c(C)c2)c(OC)c1`, -3.14%. Under `Fc1ccc2[nH]c3c(N4CCN(Cc5ccc6c(c5)OCO6)CC4)ncnc3c2c1` stands -4.16%. Take `CCOC(=O)c1ccc(S(=O)(=O)N(CCO)Cc2cc3cc(OC)c(OC)cc3[nH]c2=O)cc1`: the inhibition is 1.66%. As for `COc1cccc(-n2cc3c(c2-c2ccccc2)c(=O)n(C)c(=O)n3C)c1`, the inhibition is 1.34%. `CCNCCC(=O)N1c2ccccc2Sc2ccc(NC(=O)OCC)cc21`: the inhibition was 26.4%.

For `CC(=O)Nc1ccc(S(=O)(=O)N(C)c2nc3ccccc3nc2Cl)cc1`, the inhibition is 1.9%.

For orientation: inhibition means the relative decrease from the control value, in per cent.
